# Publication PMC4336329 (PLoS ONE, 2015)
# About 2,200 (0.71%) of roughly 310,000 compounds showed an effect of 50% or more. The effect is printed as a negative number. For the sample, strong results were picked, then their nearest neighbours and some compounds at random.
# Molecular target: human ether-à-go-go-related gene (hERG) potassium channel (human, UniProt Q12809)
# Experiment: primary screen, population patch clamp on CHO cells stably expressing hERG; higher = less effect of the substance
# Sequence of human ether-à-go-go-related gene (hERG) potassium channel (Q12809 whole entry, looked up): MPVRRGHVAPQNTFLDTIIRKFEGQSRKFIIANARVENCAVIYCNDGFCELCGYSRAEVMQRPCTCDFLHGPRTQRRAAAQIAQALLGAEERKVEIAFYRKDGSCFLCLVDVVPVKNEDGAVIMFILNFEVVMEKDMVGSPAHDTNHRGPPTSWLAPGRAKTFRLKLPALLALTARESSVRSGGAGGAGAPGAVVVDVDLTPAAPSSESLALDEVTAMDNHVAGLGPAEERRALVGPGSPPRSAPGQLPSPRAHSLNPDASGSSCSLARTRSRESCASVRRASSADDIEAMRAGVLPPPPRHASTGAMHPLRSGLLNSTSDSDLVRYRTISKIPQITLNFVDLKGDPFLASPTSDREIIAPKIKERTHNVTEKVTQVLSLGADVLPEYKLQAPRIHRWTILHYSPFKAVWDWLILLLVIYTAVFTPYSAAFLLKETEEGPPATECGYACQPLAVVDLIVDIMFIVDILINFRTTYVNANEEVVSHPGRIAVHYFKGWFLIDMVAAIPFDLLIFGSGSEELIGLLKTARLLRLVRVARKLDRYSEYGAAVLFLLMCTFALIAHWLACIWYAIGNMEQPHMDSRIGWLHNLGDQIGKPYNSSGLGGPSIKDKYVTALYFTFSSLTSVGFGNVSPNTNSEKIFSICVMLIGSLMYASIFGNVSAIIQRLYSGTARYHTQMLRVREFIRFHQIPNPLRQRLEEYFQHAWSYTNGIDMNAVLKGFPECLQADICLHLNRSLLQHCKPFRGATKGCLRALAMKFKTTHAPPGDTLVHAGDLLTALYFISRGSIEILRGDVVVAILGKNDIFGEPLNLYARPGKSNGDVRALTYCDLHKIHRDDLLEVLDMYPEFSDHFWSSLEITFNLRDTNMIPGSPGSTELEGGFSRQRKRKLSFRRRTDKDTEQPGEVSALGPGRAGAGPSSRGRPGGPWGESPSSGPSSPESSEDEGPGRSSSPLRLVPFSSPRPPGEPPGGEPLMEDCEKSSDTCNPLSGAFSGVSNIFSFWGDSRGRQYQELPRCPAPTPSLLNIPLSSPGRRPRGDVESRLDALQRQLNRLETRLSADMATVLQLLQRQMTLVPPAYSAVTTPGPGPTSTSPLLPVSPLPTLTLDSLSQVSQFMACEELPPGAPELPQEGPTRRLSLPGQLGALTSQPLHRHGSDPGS
row,Structure (SMILES),"hERG current change (%, negative = inhibition) at 1uM [%]"
1,Cc1cccc(CN2CCCC(C(=O)c3ccc4c(c3)OCO4)C2)n1 (stereo not drawn),-16.8
2,CCOc1ccc(NS(=O)(=O)c2ccc(SC)cc2)cc1,0.548
3,Cc1ccc(C(=O)N/C(=C\c2ccc(-c3ccccc3[N+](=O)[O-])o2)C(=O)NCCN(C)C)cc1,-29.7
4,COc1ccc(CN2C3CCCC2CC(NC(=O)c2cccc(F)c2)C3)cc1 (stereo not drawn),-85.9
5,COc1ccc(CCn2c(=N)c(C(=O)NC3CCCC3)cc3c(=O)n4cccc(C)c4nc32)cc1,-79.9
6,Cc1c(C(=O)N2CCN(c3ncccn3)CC2)oc2ccc(Cl)cc12,2.57
7,CCC(C)(C)NC(=O)C(c1ccco1)N(C(=O)Cn1nnc2ccccc21)c1ccc2c(c1)OCO2 (stereo not drawn),13.9
8,Cc1nnc(NCc2n[nH]c(=O)c3ccccc23)c2ccccc12,9.65
9,COc1ccc(C(=O)C2CCCN(Cc3cn(C)nc3-c3ccccc3)C2)cc1F (stereo not drawn),-19.1
10,CCOCCCNC(=O)CN1CCN(Cc2ccccc2C)C1=O,4.41
11,COc1ccc(C(=O)N/N=C/c2ccc(OC)c(CN3CCN(c4ccc(F)cc4)CC3)c2)cc1,-83.5
12,CCCCCC(=O)N1CCN(CCN=CC2=C(O)CC(c3ccco3)CC2=O)CC1 (stereo not drawn),-74.7
13,O=C1N[C@@H](Cc2cn(S(=O)(=O)c3c(F)c(F)c(F)c(F)c3F)c3ccccc23)C(=O)N[C@H]1Cc1ccccc1,10.7
14,Cc1ccc(CNC(=O)c2ccc(N3CCC4(CC3)CC(c3cccc(Br)c3)=NO4)c(NC(=O)c3cccc(C)c3)c2)cc1,8.49
15,COc1ccc(NC(=O)NCCCCc2ccccc2)cc1,6.14
16,Cc1ccc2nc3c(cc(C(=O)NCCc4ccccc4)c(=N)n3CC3CCCO3)c(=O)n2c1 (stereo not drawn),-84
17,O=C(NCc1ccc2c(c1)OCO2)c1cc(-c2ccccc2Cl)on1,12.4
18,COc1ccc(N2C(=O)CC(NCCNc3ccc([N+](=O)[O-])cn3)C2=O)cc1 (stereo not drawn),-13.7
19,COc1cc2c(c(OC)c1OC)-c1c(cc(OC)c(OC)c1OC)C[C@H](C)[C@H](C)C2,-22.5
20,CCn1cc(Cl)c(C(=O)Nc2nc3ccccc3n2CCN2CCCCC2)n1,-51.8
21,CCOc1ccc(CN2CCN(Cc3ccc4cc(F)ccc4n3)CC2CCO)cc1 (stereo not drawn),-79.3
22,COc1ccccc1CCc1nnc(CCC(=O)N(C)Cc2ccncc2C)o1,16.2

row,Structure (SMILES),"hERG current change (%, negative = inhibition) at 1uM [%]"
1,Cc1cccn2c(=O)c3cc(C(=O)NCC4CCCO4)c(=N)n(CCN4CCOCC4)c3nc12 (stereo not drawn),-50.1
2,O=S(=O)(c1ccccc1)N1CCN(c2ccnc3cc(Cl)ccc23)CC1,-79.9
3,COc1ccc(/C=N/NC(=O)c2cccnc2)cc1CN1CCN(c2ccc(F)cc2)CC1,-0.578
4,CCS(=O)(=O)NCc1cn2c(C)csc2n1,0.136
5,Clc1ccc(-c2nc(NCCN3CCOCC3)c3ccccc3n2)cc1,-16.9
6,O=C(c1cc2ccccc2oc1=O)N1CCN(C(=O)C2CCCO2)CC1 (stereo not drawn),4.25
7,COc1ccccc1N(C)S(=O)(=O)c1ccc(Cl)c(C(=O)NC2=NCCS2)c1,21.6
8,CC(Oc1ccc(Cl)cc1Cl)c1ccnc(N)n1 (stereo not drawn),16.2
9,Brc1cccc(CNc2nc3ccccc3n2CCN2CCCCC2)c1,-0.507
10,Cc1ccc(C(=O)N/C(=C\c2ccc(Cl)cc2)C(=O)NCC2CCCO2)cc1 (stereo not drawn),-38.7
11,CCOc1ccccc1OCCOCCN1CC(C)OC(C)C1 (stereo not drawn),2.22
12,Nc1c([N+](=O)[O-])c(=O)sc2ccccc12,2.09
13,COc1ccccc1N1CCN(CCCC(=O)c2ccc(F)cc2)CC1,-43.2
14,COc1ccc2nc(SCC(=O)Nc3ccc(S(=O)(=O)N4CCCC4)cc3)c(C#N)cc2c1,-3.01
15,COc1ccc(-c2nc(=S)[nH][nH]2)cc1OC,10.4
16,NS(=O)(=O)c1ccc(CCNc2nc(CN3CCOCC3)nc3sc4c(c23)CCC4)cc1,3.28
17,O=C(CSc1nnc(-c2ccco2)n1Cc1ccccc1)c1ccccc1,8.89
18,CCN(CC)CCn1c(=N)n(CC(O)c2ccco2)c2ccccc21.Cl (stereo not drawn),-54.6
19,CC(C)c1ccc(N(CC(=O)N2CCN(Cc3ccccc3)CC2)S(C)(=O)=O)cc1,7.12
20,CCc1ccc2oc(C(=O)N3CCN(c4ccc(OC)cc4)CC3)cc(=O)c2c1,1.45
21,Cc1cccc2sc(N(CCCN(C)C)C(=O)COc3ccc(Cl)cc3)nc12.Cl,-6.98
22,COc1ccc(N2CCN(C(=O)c3ccc(C)c(NC(=O)c4ccco4)c3)CC2)cc1,-53.7

row,Structure (SMILES),"hERG current change (%, negative = inhibition) at 1uM [%]"
1,CCOC(=O)c1cnc2c(C)cccc2c1NCc1ccco1,-45.3
2,C=CCn1c(SCC(=O)N2CCN(c3ccc(F)cc3)CC2)nnc1-c1ccco1,-67
3,Cc1cc(C)n2nc(NCc3cccc(Br)c3)nc2n1,-32.1
4,O=C(O)C=C(Br)Br,7.58
5,COc1cccc(CN2CCN(Cc3nc(C(C)C)cs3)CC2CCO)c1 (stereo not drawn),-20
6,CCN(CC)Cc1cc(NC2=NS(=O)(=O)c3ccccc32)ccc1OC(=O)C(C)C.Cl,5.53
7,Cc1cc(C)nc(NS(=O)(=O)c2ccc(Br)cc2)n1,21.2
8,COc1cccc(/C=C/C(=O)OCC(=O)NC2CC2)c1,10.5
9,COc1ccc(-c2cc(N)n(S(=O)(=O)Cc3ccccc3)n2)c(OC)c1,-4.34
10,Cc1ccc(CN2CCN(Cc3ccncc3)CC2CCO)o1 (stereo not drawn),-1.98
11,CC1CN(C(=S)Nc2cccc(Cl)c2Cl)CC(C)O1 (stereo not drawn),2.73
12,Cl.c1ccc(CN2CCN(c3nc(NCc4ccco4)c4ccccc4n3)CC2)cc1,-54.5
13,O=C(CSc1nc2c(cnn2-c2ccc(F)cc2)c(=O)[nH]1)N1CCCCCC1,11
14,COc1ccc(CN2CCN(Cc3ccc(C)cc3)C(CCO)C2)cc1OC (stereo not drawn),-13.3
15,CN(CC(=O)Nc1ccc(F)cc1)C(=O)Cn1nnc(-c2ccccc2)n1,7.23
16,CC(C)c1ccc(/C=C(\NC(=O)c2ccccc2)C(=O)NCCCn2ccnc2)cc1,-63.2
17,COC(=O)c1sc(C(C)(C)C)cc1CS(=O)(=O)c1ccc(Cl)cc1,23.7
18,CC(=O)N=c1c(C#N)cc2c(=O)n3ccccc3nc2n1CCCOC(C)C,8.03
19,CC1CCc2c(sc(NC(=O)C(=O)NCc3ccco3)c2C#N)C1 (stereo not drawn),-63.6
20,CCCCC(c1nnnn1C1CCCC1)N1CCN(C(=O)c2ccco2)CC1.Cl (stereo not drawn),-13.5
21,CCCNC(=O)C(Cc1ccc(F)cc1)NC(=O)c1ccc(C#N)cc1 (stereo not drawn),-17.5
22,Cc1csc(NC(=O)CSc2nncs2)n1,8.29

row,Structure (SMILES),"hERG current change (%, negative = inhibition) at 1uM [%]"
1,C/C(=N\O)C(C)(C)Nc1ccc(Cl)cc1,10.9
2,COC(=O)c1scc(C)c1-n1ccc(C(=O)C(=O)N(C)C)c1,9.29
3,O=[N+]([O-])c1cc([N+](=O)[O-])c2nonc2c1Nc1ccc(O)cc1,2.03
4,NC(=O)CCCn1c(C(=O)c2ccc(Cl)cc2)c2ccc([N+](=O)[O-])cc2[n+]1[O-],-58.2
5,CN(CC(=O)Nc1ccccc1Cl)C(=O)COC(=O)c1nc(Cl)c(Cl)c(Cl)c1Cl,9.88
6,CCOC(=O)N1CCN(S(=O)(=O)c2ccc(C(=O)Nc3nnc(C)o3)cc2)CC1,7.3
7,COc1ccc(Nc2nnc(Cc3ccncc3)c3ccccc23)c(OC)c1,-66.6
8,COc1ccc(Nc2nc(N)nc(CN3CCN(c4ccc(F)cc4)CC3)n2)cc1,-19.3
9,CCOC(=O)Cc1[nH]nc2c1C(c1cc(OC)ccc1OC)C(C#N)=C(N)O2 (stereo not drawn),14.9
10,CSc1nn(-c2ccc(C(=O)OC(C(=O)NC(N)=O)C(C)C)cc2)c(=S)s1 (stereo not drawn),9.82
11,COc1ccc(/C=C/c2cc(C(F)(F)F)on2)cc1,17.5
12,Cc1ccc(N2CC(C(=O)N3CCN(C(=O)c4ccco4)CC3)CC2=O)cc1 (stereo not drawn),-45.8
13,O=C(NCCCN1CCN(c2ccccc2F)CC1)Nc1ccc(F)cc1,-47.6
14,CCS(=O)(=O)N1CCN(S(=O)(=O)c2ccc3ccccc3c2)CC1,13
15,COCCCNC(=O)c1cc2c(=O)n3cccc(C)c3nc2n(C(C)C)c1=N,-46.1
16,CN(C)S(=O)(=O)c1ccc2nnn(O)c2c1,7.89
17,Cc1cccc(OCCNC(=O)CCNS(=O)(=O)c2ccc3ccccc3c2)c1,6.04
18,CCOC(=O)CSc1nc2c(c(=O)[nH]c(=O)n2C)n1CCCc1ccccc1,1.75
19,COc1ccc(CC(=O)N2CCC(n3nccc3NC(=O)C3CC3)CC2)cc1,13.3
20,O=C(c1ccc2c(c1)OCO2)C1CCCN(Cc2c(F)cccc2Cl)C1 (stereo not drawn),0.9
21,Cc1cc(N2CCN(C(=O)c3ccco3)CC2)c2ccccc2n1,-68.6
